# Among all 290,000 compounds or so, about 370 (0.13%) were called active. The sample as a whole holds a higher share of actives than the screen did. Measured potencies and affinities stand elsewhere. Unmarked numbers belong to inactive results.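 Rule for the calls: active = spots per cell inhibited over 60%, with over 100 cells counted and total cytoplasm intensity under 500,000; inconclusive = wells with under 100 cells, flagged as likely toxic; inactive = the rest.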
# Target: G-protein coupled receptor 55 (Homo sapiens) (UniProt Q9Y2T6)
# Sequence (Q9Y2T6 whole entry, looked up): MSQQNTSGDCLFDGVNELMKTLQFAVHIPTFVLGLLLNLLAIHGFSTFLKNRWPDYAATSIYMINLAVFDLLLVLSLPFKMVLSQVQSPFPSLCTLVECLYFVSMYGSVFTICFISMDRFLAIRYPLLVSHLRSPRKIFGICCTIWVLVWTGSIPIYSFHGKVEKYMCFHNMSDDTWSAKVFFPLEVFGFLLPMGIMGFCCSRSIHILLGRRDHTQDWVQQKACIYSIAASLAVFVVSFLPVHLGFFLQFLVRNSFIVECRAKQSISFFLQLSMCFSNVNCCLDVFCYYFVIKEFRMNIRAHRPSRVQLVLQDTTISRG
# Assay: inhibition of LPI-stimulated GPR55 beta-arrestin translocation – imaging, U2OS, beta-arrestin-GFP, LPI agonist, primary screen (AID 2013);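 note: U2OS cells stably carrying GPR55 and arrestin-GFP stimulated by 5 µM LPI near EC80; imaged beta-arrestin-GFP aggregate spots per cell after agonist stimulation; plate controls were LPI-stimulated DMSO wells for no effect and DMSO wells without LPI for full effect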
# Details: LPI antagonism, at 10 µM, active compounds read high
row,Compound,inhibition
1,COc1cc(/C=N/NC(=O)c2cccc3ccccc23)cc(OC)c1O,16.9%
2,Cc1ccc(Cn2cc(SCC(=O)Nc3nccs3)c3ccccc32)cc1,2.5%
3,NS(=O)(=O)c1ccc(Oc2ccc(S(N)(=O)=O)cc2)cc1,-4.4%
4,C=CCNC(=O)c1ccc([N+](=O)[O-])c(Cl)c1,-0.3%
5,CCn1ncc(C(=O)Nc2cccc(Cl)c2)c1C,3.9%
6,Cc1ccc(OCCOc2cccc(Br)c2)c([N+](=O)[O-])n1,9.4%
7,CC(C)CCN(Cc1ccco1)S(=O)(=O)c1ccc(-c2ccc(=O)[nH]n2)s1,12.8%
8,Cc1ccc(NC(=O)COc2nsnc2N2CCOCC2)cc1Cl,-2.9%
9,COc1ccccc1OC(=O)Nc1ccc(Cl)cc1,0.1%
10,Cc1ccc2nc3nc(NCC4CCCO4)c(C(=O)NC4CCCC4)cc3c(=O)n2c1 (stereo not drawn),0.8%
11,N=c1c2c(-c3ccccc3)c(-c3ccccc3)n(Cc3ccco3)c2ncn1CCO,58.3%
12,CCOC(=O)C(C)(C)N(Cc1ccccc1C)S(=O)(=O)c1ccc(Cl)c([N+](=O)[O-])c1,44%
13,CC1(C)CC(=O)C2=C(C1)N(c1cccc(O)c1)C1=C(C2)C(=O)CC(C)(C)C1,28.2%
14,Cc1ccc(NC2=NCC(Cc3ccc(Br)cc3)S2)cc1 (stereo not drawn),49%
15,CC(C)N(C(=O)CSc1nc2ccccc2n1Cc1ccccc1)C(C)C,2%
16,Cc1nc2ccccc2c2c1C(=O)N(C(C)C)C2=O,-5.2%
17,CC(C)CC(=O)NNC(=O)c1ccc(Cl)cc1,4.3%
18,O=C(c1cccc(C(F)(F)F)c1)N1CCN(S(=O)(=O)c2ccc(Cl)s2)CC1,9.8%
19,CCCSc1ccc(-c2nn(-c3ccccc3)cc2/C=C(/C#N)C(=O)NCCCOC)cc1,-5.1%
20,O=C(CC12CC3CC(CC(C3)C1)C2)Nc1ccc(C(=O)O)cc1,-2.4%
21,C/C(Cl)=C\CSc1nnc2n(N)c(=O)c3ccccc3n12,-16.2%
22,CCN(CC)CCN(C(=O)c1ccc2c(c1)OCCO2)c1nc2cc(C)cc(C)c2s1,9.6%
23,Cc1ccc(S(=O)(=O)N2CC=C(C(=O)NC3CC3)CC2)cc1,17.2%
24,COc1ccc(CN2C(=O)/C(=C/c3ccc(-c4ccc(Cl)c(C(=O)O)c4)o3)SC2=S)cc1,34.2%

row,Compound,inhibition
1,Cc1cc(NS(=O)(=O)c2ccc(NC(=O)C(C)Oc3ccc(C(C)C)cc3)cc2)no1 (stereo not drawn),-4.7%
2,Cc1ccc(C)c(NC(=S)N2CCC(NC(=O)c3ccccc3)CC2)c1,2.1%
3,Cc1cc(C)nc(NNC(=O)NC2CCCCC2)n1,-10.6%
4,CC(c1ccccc1C(O)c1ccccc1)N(C)C (stereo not drawn),28.9%
5,C/C=C(\C)C(=O)N1CC2(CC(c3cccc(NC(=O)COc4ccc(Cl)cc4)c3)=NO2)C[C@@H]1C(N)=O (stereo partly drawn),-0.1%
6,CN(C)S(=O)(=O)NCCNC(=O)c1cc(OCC(F)(F)F)ccc1OCC(F)(F)F,-3.8%
7,CC1CC(Nc2ccccc2)c2ccccc2N1C(=O)c1ccco1 (stereo not drawn),6.5%
8,C#CCOCCOCCOCCNc1nc(N2CCN(C(=O)[C@H](Cc3cc4ccccc4[nH]3)n3cc([C@@H](N)C(C)CC)nn3)CC2)nc(N2CCN(C(=O)[C@H](CCCCN)n3cc([C@@H](N)CC(C)C)nn3)CC2)n1 (stereo partly drawn),22.1%
9,Cc1nnsc1Sc1ccccc1C(=O)O,-7.1%
10,CNC(=O)c1sccc1Oc1ccc(F)cc1[N+](=O)[O-],8.2%
11,c1ccc2c(c1)OCC(c1csc3ncnc(N4CCCC4)c13)O2 (stereo not drawn),26.4%
12,CC12CCC(C/C1=N\N=C1\NC(=O)/C(=C\c3ccc(Cl)cc3)S1)C2(C)C (stereo not drawn),41.5%
13,CCN1C(=O)N/C(=C/c2ccc(C)o2)C1=O,-0.6%
14,CC(C)N(C=O)C1(C(=O)NC2CCCCC2)CCCCC1,5.3%
15,O=C1CC(SC(=Nc2ccccc2)Nc2ccccc2)C(=O)N1c1ccc(Cl)c(Cl)c1 (stereo not drawn),72.2% (active)
16,COC(=O)C1=C(C)N(Cc2ccccc2)C(=NCc2cc(OC)c(OC)c(OC)c2)N[C@H]1c1cccc(F)c1,8.9%
17,CCN(CC(O)CON=C1c2ccccc2-c2ccccc21)S(=O)(=O)c1ccc(Cl)cc1 (stereo not drawn),80.9% (active)
18,Cc1cccc(NC(=S)N2CCC(NC(=O)c3ccco3)CC2)c1,7.3%
19,O=C(COC(=O)C1CC2C=CC1C2)Nc1cccc(S(=O)(=O)N2CCOCC2)c1 (stereo not drawn),-10.4%
20,CCN(c1ccccc1)S(=O)(=O)c1ccc(Cl)nc1,-13.7%
21,OCCNc1ncnc2c1c(-c1ccccc1)c(-c1ccccc1)n2Cc1ccco1,-0.4%
22,Nn1c(COc2cccc(Cl)c2)nc2ccccc2c1=O,-10.2%
23,COc1cc(NS(=O)(=O)c2ccc(Nc3nc(-c4ccccn4)cs3)cc2)nc(OC)n1,2.2%
24,Cc1cccc(NC(=O)C2CC(O)CN2C(=O)Oc2ccccc2)c1 (stereo not drawn),2.6%

row,Compound,inhibition
1,COc1ccc(C(=O)NC(C)Cc2cnccn2)cc1OC1CCN(C(C)C)CC1 (stereo not drawn),18.7%
2,CCN1CCN(CCNC(=O)c2ccc(/C=C3/Sc4ccccc4N(Cc4cccc(Cl)c4)C3=O)cc2)CC1,7.6%
3,O=C1NCC(c2ccccc2)C1C(=O)N/N=C/c1ccc(Cl)s1 (stereo not drawn),5.1%
4,CCN(Cc1cn2cccnc2n1)C1CCCCC1,87.7% (active)
5,CCOC(=O)c1ccccc1NC(=S)N1CCCCC1,4.2%
6,[N-]=[N+]=NC[C@H](c1ccccc1)N1CCN(Cc2ccccc2)CCC1=O,9.8%
7,COc1ccccc1Nc1nc(N)nc(-c2cc3ccccc3o2)n1,8.7%
8,O=C(CSc1nc2ccccc2o1)Nc1ccccc1N1CCOCC1,-2.4%
9,CCN(CC)c1ncnc2scc(C3COc4ccccc4O3)c12 (stereo not drawn),31%
10,COCCn1nnnc1CN1C2CCCC1CC(NC(C)=O)C2 (stereo not drawn),0.2%
11,CCCCC(NC(C)=O)c1nc2ccccc2n1CCCC (stereo not drawn),7.3%
12,O=c1[nH]c(=S)[nH]c2sc3c(c12)CCCCCC3,-0.5%
13,COc1ccc(NS(=O)(=O)c2ccc(OC)c(N(C)S(=O)(=O)c3ccc(Cl)cc3)c2)cc1,1.4%
14,CC(=O)N1CCN(S(=O)(=O)c2ccc(C)cc2)C1c1ccc(N(C)C)cc1 (stereo not drawn),3.3%
15,COc1ccc(S(=O)(=O)N2CCCCCC2)cc1N(C)S(=O)(=O)c1ccc(Cl)cc1,18.7%
16,CCc1ccc(CN2CCCC(C(=O)N3CCCCC3)C2)cc1 (stereo not drawn),12%
17,CC(=O)Nc1ccc(NC(=O)C(Sc2ccccc2)c2ccccc2)cc1 (stereo not drawn),-1.5%
18,Cc1cccc(N(CC(=O)N2CCN(C)CC2)S(=O)(=O)c2ccccc2)c1,9.1%
19,CCOC(=O)c1sc(NC(=O)CSc2ncn(-c3ccccc3)n2)nc1C,14.4%
20,Cc1ccccc1CC(=O)N1CCN(C(=O)C2CCCO2)CC1 (stereo not drawn),10.1%
21,O=C(N1CCOCC1)C1(c2ccc(Cl)cc2)CCCC1,44.4%
22,O=C(c1csc2ccccc12)n1cccn1,-12.1%
23,O=C(CSc1nc2ccccc2c(=O)[nH]1)N1CCN(S(=O)(=O)c2ccccc2)CC1,2.8%
24,COc1ccc(NC(C)=O)cc1NC(=O)CN1CCN(CC(=O)Nc2ccccc2Cl)CC1,21.6%

row,Compound,inhibition
1,CCCc1ccc(Oc2c(-c3ccc(O)c(C)c3O)n[nH]c2C)cc1,1%
2,Cc1cc(-c2ccccc2)c2c(=O)n(-c3ccccc3)[nH]c2n1,-8.8%
3,O=C(Nc1nc(-c2ccc(Cl)cc2Cl)cs1)c1ccc(OCC2CCCO2)cc1 (stereo not drawn),96% (active)
4,O=C(NC1CCCCC1)Sc1ccc(Cl)cc1,-6%
5,CCCCOc1ccccc1NC(=O)c1ccc(=O)[nH]c1,2.2%
6,COc1ccc(OC)c(-n2c(C)cc(/C=C3\C(=N)N4N=C(CC(=O)N5CCOCC5)SC4=NC3=O)c2C)c1,21.8%
7,CN1/C(=C\C(=O)CSc2nncn2C)C(C)(C)c2ccccc21,-7.6%
8,Cc1cc(C)n(CC(=O)N/N=C/c2cccs2)n1,7.5%
9,CCCCC(C(=O)NC1CCCC1)N(C(=O)c1snc(C(N)=O)c1N)c1ccc(OCC)cc1 (stereo not drawn),4.9%
10,CC1Cn2c(nc(=O)c3c2NCN(CCc2ccccc2)C3)S1 (stereo not drawn),3.9%
11,O=C(COc1cccc(C(F)(F)F)c1)N1CCN(c2ccc(O)cc2)CC1,-7.2%
12,CCN1C(=S)N[C@@H](c2cccc(F)c2)C(C(=O)OC)=C1C,4.1%
13,O=C(/C=C/c1cccc(Br)c1)NCC1CCCCC1,-3.3%
14,Fc1ccc(-c2n[nH]c(=S)c3ccccc23)cc1,98% (active)
15,CCCN1C(=O)/C(=C/C=C2\N(CC)c3ccccc3C2(C)C)SC1=S,-9%
16,CC1CCN(C(=O)c2ccc([N+](=O)[O-])o2)CC1,5.5%
17,COc1cc(/C=N/OCC(=O)NC2CCCCC2C)ccc1OCc1ccc(Cl)cc1 (stereo not drawn),-3.5%
18,CC(NC(=O)CCCCCNC(=O)N1CCn2c1nc1ccccc12)c1ccccc1 (stereo not drawn),2.2%
19,Cc1cc(SCC(=O)N/N=C/c2ccc(O)cc2O)nc2ccccc12,13.8%
20,O=C(NCc1ccc2c(c1)OCO2)Nc1ccc(Cl)cc1,-2.2%
21,CCOC(=O)c1c(CSc2nc(C)cc(C)c2C#N)n(C)c2cc(Br)c(OC(C)=O)cc12,1.8%
